Pf growth 96h: P. falciparum growth inhibition at 96 hours | 6.9% of 320,000 active | P. falciparum luciferase reporter growth, 96 h | Potency, µM (highest dose often 28.7 µM), usual class: inhibitors
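Readout is luminescence from an integrated firefly luciferase in P. falciparum. Red cells, 2% hematocrit and 0.05% parasitemia final, were cultured with compound through two parasite generations (96 hours) at 37 C, 5% CO2.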
HCV inhibitor: inhibitors of hepatitis C virus infection; Potency, µM (doses to about 41.8 µM), actives largely listed as inhibitors; Huh7.5.1 HCVcc-Cre infection, luciferase reporter, 44 h; 3.4% of 340,000 active
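Seed cells (1,000/well) for 4 h; treat with compound and infect with HCVcc-Cre, moi about 0.5. Incubate 44 h, then detect luciferase activity.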
CHX counter: counter-screen hit for Shiga toxin inhibitors, cycloheximide; max response, %; cell reporter, cycloheximide protein synthesis inhibition counterscreen; 12% of 300,000 active; in the data active means max response mostly above about 13%, no sharp cut-off; inactive means mostly below about 14%; further: read at 38.3 µM for the half of the compounds with a filed dose
Pf growth 48h: P. falciparum growth inhibition at 48 hours (one generation). P. falciparum luciferase growth in erythrocytes, 48 h. Potency, µM (titrated, usually from 28.7 µM), usual class: inhibitors. 5.9% of 310,000 active. AID 504832
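Firefly luciferase activity from engineered P. falciparum reports growth; inhibitors lower the luminescent signal. Cultures contained 2% hematocrit erythrocytes at 0.1% final parasitemia.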
Shiga toxin inh: blocks Shiga toxin action in Vero cells | Vero cells, Shiga toxin protein synthesis inhibition reporter | inhibition, % at 38.7 µM | AID 2315 | 9.2% of 290,000 active; in the data active means inhibition mostly above about 28%, no sharp cut-off; inactive means mostly below about 43%
AMA1 RON2 block: inhibitors of Plasmodium falciparum AMA1-RON2 interaction; AlphaScreen AMA1-biotinylated RON2 peptide binding; Potency, µM (series often up to 58.2 µM), usual class: inhibitors; 0.2% of 360,000 active; AID 720542; further: nearly all actives have a fitted effect of over 45% in size
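AMA1 (3D7) with his tag at 25 nM final met compounds first, then biotinylated RON2 peptide at 25 nM; detection used donor plus acceptor beads, 10 µg/mL apiece, read by AlphaScreen after 30 min at room temperature.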
Each line names hits and unclear results; the compound was inactive in the other large screens. Only some compounds are listed: those with a hit (about 21% of all), similar ones and a draw of the others. Unless noted, the call rests on the fitted dose curve; in most records, active means well fitted curve in the direction sought with a large enough effect; inconclusive means small, poorly fitted or top-dose-only effect, or another doubt; inactive means no such curve, though single readings can be large; an effect the other way counts as inactive or inconclusive.

COc1ccccc1CNC(=O)c1cc(-c2cccnc2)nc2ccccc12	HCV inhibitor inconclusive, Pf growth 48h 10µM
O=C(C1=C(O)/C(=C/c2ccc(O)cc2)CCC1)C(F)(F)F	CHX counter 30.5, Shiga toxin inh 43.9
O=C(NCc1ccco1)c1cccnc1-c1nc2ccccc2s1	HCV inhibitor inconclusive (no result: Pf growth 96h)
CCOC(=O)c1c(-c2ccccc2)cn2c(C)cc(C)nc12	CHX counter 35.0, Shiga toxin inh 70.7
CCCn1c(=O)c(C(=O)Nc2cccc(C)c2)c(O)c2ccccc21	none
CC(=O)N1N=C(c2c(-c3ccccc3)c3cc(Br)ccc3[nH]c2=O)CC1c1ccco1 (centres undefined)	Pf growth 96h 5.2µM, HCV inhibitor inconclusive, Pf growth 48h inconclusive
CCC(Sc1nc2ncccc2[nH]1)C(=O)N1CCOCC1 (centres undefined)	none
CC1(C)CC(NC(=O)c2cccc(S(=O)(=O)N(Cc3ccccc3)c3ccccc3)c2)CC(C)(C)N1	Pf growth 96h 13µM, HCV inhibitor 2.2µM, Pf growth 48h 10µM (no result: CHX counter, Shiga toxin inh)
CN1OC[C@@H]2CN(C(=O)NC3CCCCC3)[C@H](c3ccc(N4CCCCC4)cc3)C[C@@H]21	none (no result: Pf growth 96h, HCV inhibitor, CHX counter, Pf growth 48h, Shiga toxin inh)
O=C1CN2CCC1C/C2=C\c1ccnc2c(Cl)cccc12 (centres undefined)	HCV inhibitor inconclusive
COC(=O)c1c(C)[nH]c(C(=O)COC(=O)CCc2ccc(OC)c(OC)c2)c1C	none (no result: Pf growth 96h, HCV inhibitor, CHX counter, Pf growth 48h, Shiga toxin inh)
O=C(Nc1ccc(NC(=O)C23CC4CC(CC(C4)C2)C3)cn1)c1ccco1	Pf growth 96h inconclusive, CHX counter 48.3, Shiga toxin inh 69.3
O=C(NCc1ccccc1F)C1CCCN1C(=O)Nc1ccc(F)cc1 (centres undefined)	none (no result: Shiga toxin inh)
Cc1ccc(-c2nc(NCc3ccco3)c3ccccc3n2)cc1	HCV inhibitor inconclusive, CHX counter 69.0, Shiga toxin inh 36.3
COc1ccc(N/C=C(\C#N)S(=O)(=O)c2ccc(Cl)cc2)c(OC)c1	HCV inhibitor inconclusive
COc1ccc(/C(O)=C2/C(=O)C(=O)N(CCN3CCOCC3)C2c2ccccn2)cc1 (centres undefined)	Pf growth 96h inconclusive, CHX counter 33, Shiga toxin inh 54
CC1(C)CC(=O)C2=C(C1)O[C@@]1(c3ccsc3)Cc3cc(C#N)ccc3C2O1	Pf growth 96h inconclusive, Pf growth 48h 1.5µM (no result: HCV inhibitor, AMA1 RON2 block)
OCC1(Cc2ccccc2Cl)CCN(C/C=C/c2ccccc2)CC1	HCV inhibitor inconclusive, Pf growth 48h 12µM
CCN1C(=O)/C(=C\c2ccc3c(c2)OCO3)C(C(=O)OC)=C1C	Pf growth 96h 1.85µM
N=c1c2c(ncn1Cc1ccco1)Oc1c(ccc3ccccc13)C2c1ccccc1 (centres undefined)	Pf growth 96h inconclusive, HCV inhibitor inconclusive, CHX counter 23, Pf growth 48h 15µM, Shiga toxin inh 18
COC(=O)CC1N(S(=O)(=O)c2ccc(C)cc2)c2ccccc2C1(C(=O)OC)C(=O)OC (centres undefined)	none (no result: Pf growth 96h, HCV inhibitor, CHX counter, Pf growth 48h, Shiga toxin inh)
c1ccc(OCCCN2CCCC2)cc1	AMA1 RON2 block inconclusive (no result: Pf growth 48h)
CCOC(=O)c1oc2ccccc2c1CN1CCN(C)CC1	Pf growth 96h 13.1µM
Cc1c(NC(=O)c2ccc3c(c2)C(=O)N(CC2CCCO2)C3=O)cccc1C(=O)O (centres undefined)	none
c1cc2c3c(cccc3c1)C(N1CCOCC1)=N2	none
CN1c2ccccc2Oc2nnc(N3CCN(Cc4ccccc4)CC3)cc21	HCV inhibitor inconclusive, CHX counter 30, Pf growth 48h inconclusive, Shiga toxin inh 54
CC(C)=C[C@H]1C[C@H](C)[C@H]2CC[C@H](C)c3c(O[C@@H]4OC[C@@H](O)[C@H](O)C4O)c(O)c(C)c1c32 (some centres undefined)	HCV inhibitor inconclusive (no result: Pf growth 96h, CHX counter, Pf growth 48h, Shiga toxin inh)
CC(OC(=O)/C=C/c1ccco1)C(=O)Nc1cccc([N+](=O)[O-])c1 (centres undefined)	HCV inhibitor inconclusive
Fc1cccc(NC(=S)NCc2ccccn2)c1	CHX counter 50, Shiga toxin inh 94
O=C(CCc1ccncc1)NC1CCCc2c1cnn2-c1ccc(F)cc1F (centres undefined)	Pf growth 96h inconclusive, HCV inhibitor 13µM
O=C(Cn1cnc2ccccc21)c1ccc(Cl)cc1	CHX counter 28
O=C(NCc1ccccc1F)c1ccncc1	none
CC(C)NC(=O)C1(C)CCN1C(=O)c1cccc(F)c1 (centres undefined)	none (no result: Pf growth 96h, HCV inhibitor, CHX counter, Pf growth 48h, Shiga toxin inh)
